Measurements as given in paper PMC5700166.

Experiments:
Assay in all cases: protein-binding microarray (PBM); PBM: ~300 nM protein, 6 mM HEPES pH 7.8, 80 mM KCl, 0.5 mM EDTA, 0.5 mM EGTA, 6% glycerol, 35 ng/ul poly-dIdC, 1% milk, 1 h, room temperature; Ap Aiptasia and Nv Nematostella (sea anemones) / Co Capsaspora / Aq Amphimedon (sponge) / Dm Drosophila / Hu human; RHD is the Rel homology domain; high values mean tight binding
Settings in all cases: dsDNA, one strand shown
GST-Ap-NF-kB RHD = biological target: T1, GST-Ap-NF-kB RHD (Exaiptasia pallida (Aiptasia), UniProt A0A913YAJ5 2-422)
T1 sequence: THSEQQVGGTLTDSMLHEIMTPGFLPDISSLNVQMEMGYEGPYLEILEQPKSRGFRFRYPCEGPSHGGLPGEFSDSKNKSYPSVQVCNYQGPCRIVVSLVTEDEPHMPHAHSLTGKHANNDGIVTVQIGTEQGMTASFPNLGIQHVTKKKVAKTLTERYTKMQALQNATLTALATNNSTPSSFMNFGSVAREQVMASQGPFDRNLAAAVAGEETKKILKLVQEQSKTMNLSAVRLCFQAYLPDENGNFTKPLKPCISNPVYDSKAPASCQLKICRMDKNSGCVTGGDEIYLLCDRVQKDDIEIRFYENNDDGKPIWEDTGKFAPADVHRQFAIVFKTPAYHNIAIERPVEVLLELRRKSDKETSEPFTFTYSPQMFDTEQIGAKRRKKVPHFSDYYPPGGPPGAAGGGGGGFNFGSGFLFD

[1] = biological target: T2, GST-Nv-NF-kB (Cys allele) (Nematostella vectensis, UniProt E5G601 2-411)
T2 sequence: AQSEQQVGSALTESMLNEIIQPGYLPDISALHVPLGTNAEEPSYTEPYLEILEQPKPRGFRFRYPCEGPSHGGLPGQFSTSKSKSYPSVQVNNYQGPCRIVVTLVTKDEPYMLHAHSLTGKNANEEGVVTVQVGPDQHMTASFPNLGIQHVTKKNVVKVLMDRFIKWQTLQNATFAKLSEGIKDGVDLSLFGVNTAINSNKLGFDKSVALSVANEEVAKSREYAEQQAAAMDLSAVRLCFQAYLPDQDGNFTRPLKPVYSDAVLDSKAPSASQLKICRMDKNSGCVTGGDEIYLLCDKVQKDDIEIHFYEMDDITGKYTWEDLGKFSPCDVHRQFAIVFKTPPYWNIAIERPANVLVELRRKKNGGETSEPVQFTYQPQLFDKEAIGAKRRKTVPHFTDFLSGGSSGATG

GST-Co-NF-kB = biological target: T3, GST-Co-NF-kB (Capsaspora owczarzaki, UniProt F1ARL5 200-546)
T3 sequence: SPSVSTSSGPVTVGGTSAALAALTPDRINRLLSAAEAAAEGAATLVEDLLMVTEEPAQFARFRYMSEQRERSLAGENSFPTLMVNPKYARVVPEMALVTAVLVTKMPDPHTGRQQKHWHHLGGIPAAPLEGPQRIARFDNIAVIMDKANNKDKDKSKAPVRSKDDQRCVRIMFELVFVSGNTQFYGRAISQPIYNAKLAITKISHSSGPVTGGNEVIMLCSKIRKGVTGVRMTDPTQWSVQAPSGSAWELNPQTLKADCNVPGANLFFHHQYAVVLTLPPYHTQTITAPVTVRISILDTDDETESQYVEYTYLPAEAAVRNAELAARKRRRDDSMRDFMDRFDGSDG

GST-Dm-Relish = biological target: T4, GST-Dm-Relish (Drosophila melanogaster, UniProt Q94527 99-473)
T4 sequence: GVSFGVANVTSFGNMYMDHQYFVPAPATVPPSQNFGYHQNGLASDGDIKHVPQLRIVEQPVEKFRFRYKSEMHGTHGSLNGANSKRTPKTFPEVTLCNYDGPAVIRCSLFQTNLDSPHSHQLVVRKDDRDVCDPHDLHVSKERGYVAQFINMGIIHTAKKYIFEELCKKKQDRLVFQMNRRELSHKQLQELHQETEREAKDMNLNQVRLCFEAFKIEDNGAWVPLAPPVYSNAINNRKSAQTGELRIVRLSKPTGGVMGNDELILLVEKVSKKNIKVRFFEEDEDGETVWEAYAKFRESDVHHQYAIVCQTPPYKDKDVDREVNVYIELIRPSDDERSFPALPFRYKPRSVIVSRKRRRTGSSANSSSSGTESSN

GST-Aq-NF-kB = biological target: T5, GST-Aq-NF-kB (Amphimedon queenslandica, UniProt A9Y5G7 2-389)
T5 sequence: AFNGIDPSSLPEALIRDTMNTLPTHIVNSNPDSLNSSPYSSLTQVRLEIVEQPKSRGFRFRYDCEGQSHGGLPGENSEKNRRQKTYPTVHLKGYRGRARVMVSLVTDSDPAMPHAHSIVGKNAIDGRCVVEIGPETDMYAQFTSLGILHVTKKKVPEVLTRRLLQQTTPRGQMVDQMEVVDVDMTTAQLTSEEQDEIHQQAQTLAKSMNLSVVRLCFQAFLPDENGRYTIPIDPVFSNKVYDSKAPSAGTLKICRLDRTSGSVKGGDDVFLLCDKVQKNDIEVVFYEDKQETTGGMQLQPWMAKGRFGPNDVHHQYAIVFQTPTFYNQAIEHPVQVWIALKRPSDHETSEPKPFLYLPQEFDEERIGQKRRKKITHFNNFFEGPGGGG

Row | Sequence | binding signal (GST-Ap-NF-kB RHD) [z-score] | binding signal [1] [z-score] | binding signal (GST-Co-NF-kB) [z-score] | binding signal (GST-Dm-Relish) [z-score] | binding signal (GST-Aq-NF-kB) [z-score]
1 | CCGATTAACATCAGGGGAACACATGATGTTAATCGGGTCTTGATTCGCTTGACGCTGCTG | 4.8 | 5.02 | 6.41 | 4.31 | 4.1
2 | CCGATTAACATCACCGCCCCCCCTGATGTTAATCGGGTCTTGATTCGCTTGACGCTGCTG | 3.91 | 4.65 | 3.8 | 4.88 | 4.3
3 | CCGATTAACATCAGAACTTCCCATGATGTTAATCGGGTCTTGATTCGCTTGACGCTGCTG | 2.63 | 2.58 | 1.5 | 3.3 | 2.91
4 | CCGATTAACATCAAGGGATTCCCTGATGTTAATCGGGTCTTGATTCGCTTGACGCTGCTG | 6.28 | 5.98 | 2.7 | 9.45 | 6.56
5 | CCGATTAACATCAGGATCTTCCCTGATGTTAATCGGGTCTTGATTCGCTTGACGCTGCTG | 3.64 | 3.68 | 1.18 | 1.53 | 5.89
6 | CCGATTAACATCAGGGGGTAGAATGATGTTAATCGGGTCTTGATTCGCTTGACGCTGCTG | 4.45 | 2.63 | 7.1 | 2.13 | 3.38
7 | CCGATTAACATCAGGGAATGCACTGATGTTAATCGGGTCTTGATTCGCTTGACGCTGCTG | 1.84 | 3.18 | 1.11 | 5.07 | 4.84
8 | CCGATTAACATCAGGGGAGTAAATGATGTTAATCGGGTCTTGATTCGCTTGACGCTGCTG | 3.1 | 3 | 4.51 | 1.91 | 3
9 | CCGATTAACATCAGGGAAAGGAATGATGTTAATCGGGTCTTGATTCGCTTGACGCTGCTG | 1.83 | 3.07 | 1.48 | – | 2.97
10 | CCGATTAACATCACCGATTTCCCTGATGTTAATCGGGTCTTGATTCGCTTGACGCTGCTG | 2.92 | 3.79 | 3.27 | 2 | 2.57
11 | CCGATTAACATCAACAGGGAAAATGATGTTAATCGGGTCTTGATTCGCTTGACGCTGCTG | 3.23 | 4.25 | 2.91 | 1.32 | 3.33
12 | CCGATTAACATCAGGGAATGACCTGATGTTAATCGGGTCTTGATTCGCTTGACGCTGCTG | 2.15 | 3.16 | 1.03 | 3.4 | 5.79
13 | CCGATTAACATCAGGGACTCCCATGATGTTAATCGGGTCTTGATTCGCTTGACGCTGCTG | 5.29 | 4.05 | 1.08 | 9.01 | 4.46
14 | CCGATTAACATCAGGAACACCCCTGATGTTAATCGGGTCTTGATTCGCTTGACGCTGCTG | 3.14 | 1.33 | 1.86 | 3.5 | 4.23
15 | CCGATTAACATCAGGGGCTACCCTGATGTTAATCGGGTCTTGATTCGCTTGACGCTGCTG | 4.03 | 3.47 | 1.76 | 3.48 | 6.2
16 | CCGATTAACATCAAATTCCCGTATGATGTTAATCGGGTCTTGATTCGCTTGACGCTGCTG | 2.44 | 4.38 | 2.65 | 3.19 | 3.72
17 | CCGATTAACATCAGAAATCCCACTGATGTTAATCGGGTCTTGATTCGCTTGACGCTGCTG | 2.54 | 2.54 | 1.65 | 5.45 | 2.41
18 | CCGATTAACATCAGGGGTAGGTTTGATGTTAATCGGGTCTTGATTCGCTTGACGCTGCTG | 2.16 | 1.65 | 3.22 | – | 2.1
19 | CCGATTAACATCAAGTATTTCCCTGATGTTAATCGGGTCTTGATTCGCTTGACGCTGCTG | 3.79 | 5.18 | 4.22 | 5.66 | 5.42
20 | CCGATTAACATCAGGCAATTCCCTGATGTTAATCGGGTCTTGATTCGCTTGACGCTGCTG | 2.76 | 5.17 | 1.58 | 2.03 | 6.13
21 | CCGATTAACATCAGGCTTTTCCCTGATGTTAATCGGGTCTTGATTCGCTTGACGCTGCTG | 2.62 | 4.54 | 2.51 | 2.3 | 6.49
22 | CCGATTAACATCAGGTATTCCCATGATGTTAATCGGGTCTTGATTCGCTTGACGCTGCTG | 3.43 | 2.67 | 2.14 | 7.54 | 4.66
23 | CCGATTAACATCACAAACTTCCCTGATGTTAATCGGGTCTTGATTCGCTTGACGCTGCTG | 3.81 | 4.26 | 2.51 | 3.48 | 4.68
24 | CCGATTAACATCAGGGGAGGTACTGATGTTAATCGGGTCTTGATTCGCTTGACGCTGCTG | 4.21 | 3.43 | 3.96 | 6.44 | 4.35
25 | CCGATTAACATCAGGCGTCCCCCTGATGTTAATCGGGTCTTGATTCGCTTGACGCTGCTG | 5.61 | 5.07 | 4.12 | 3.92 | 4.77
26 | CCGATTAACATCAGAATAACCCCTGATGTTAATCGGGTCTTGATTCGCTTGACGCTGCTG | 5.37 | 3.87 | 1.66 | 3.29 | 4.42
27 | CCGATTAACATCAGAATTCCCACTGATGTTAATCGGGTCTTGATTCGCTTGACGCTGCTG | 2.58 | 4.12 | 2.92 | 4.09 | 3.19
